Laboratory results: PubChem BioAssay AID1022 (Emory University Molecular Libraries Screening Center, 2008)
“And” between values parts separate entries of the source, which are not always exact repeats. Identical values can stand only once. About 3,300 (1.5%) of roughly 220,000 compounds were called active.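 How the source made its calls: active means compounds that cut the protein-peptide binding signal by more than 50% relative to plate controls in a single-dose test; inactive means the rest.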 What follows is part of a selection rich in actives, with near analogues and random picks from the rest. The source holds several records for some structures; these can differ, active in one and inactive in another.

Target: Induced myeloid leukemia cell differentiation protein Mcl-1 (Homo sapiens) (UniProt Q07820)
Sequence (Q07820 whole entry, looked up): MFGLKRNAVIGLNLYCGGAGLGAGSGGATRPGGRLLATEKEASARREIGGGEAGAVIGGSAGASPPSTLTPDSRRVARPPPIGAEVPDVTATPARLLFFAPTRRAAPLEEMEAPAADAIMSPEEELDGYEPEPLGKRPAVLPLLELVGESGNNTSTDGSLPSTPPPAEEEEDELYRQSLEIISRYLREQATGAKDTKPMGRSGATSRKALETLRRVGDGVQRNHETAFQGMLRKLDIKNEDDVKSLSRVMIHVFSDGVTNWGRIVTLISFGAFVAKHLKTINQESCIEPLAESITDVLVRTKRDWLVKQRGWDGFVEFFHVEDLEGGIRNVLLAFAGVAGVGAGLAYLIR
Test: disruptors of Mcl-1 and Noxa BH3 peptide – biochemical, TR-FRET, 1536-well, primary screen (AID 1022);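 further: His-tagged Mcl-1 with rhodamine Noxa BH3 peptide and terbium anti-His antibody; 0% = Mcl-1 plus Noxa peptide wells and 100% = peptide-only wells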
Details: TR-FRET Mcl-1/Noxa peptide binding, 2 h; at 21.7 µM; stronger effect = higher value

inhibition, inactive:
O=C(O)CC1=C(Nc2ccccc2)C(=O)N(c2ccccc2)C1c1ccc(Cl)cc1 (stereo not drawn) -6.85%
CCOC(=O)c1c(CC(C)C)csc1/N=C/C1=C(O)CCCC1=O -5.98%
COc1ccc(NC(=O)Nc2ccc3nc(C)c(C)nc3c2)cc1 32.9%
Cc1cc(-c2nc(C)c(-c3nnc(SCC(=O)Nc4ccccc4)n3C)s2)no1 3.26%
O=C(NCc1cccnc1)Nc1cccc(NC(=O)NCc2cccnc2)c1F -1.36%
COC(=O)N(NC(=O)C(O)(C(C)C)C(C)C)c1ccccc1 -6.13%
COc1ccccc1CNC(=O)Cn1c(=O)oc2cc(Cl)ccc21 -8.08%
O=C(Nc1ccccc1C(F)(F)F)N1CCCC1c1cccnc1 (stereo not drawn) -4.25%
CCCc1nc2oc3c(=O)[nH]cnc3c2c2c1COC(C)(C)C2 -3.33%
O=C(Cc1cccs1)Nc1nnc(C2CC2)s1 -2.68%
CCN(CC)c1ccc(/C=N/NC(=O)c2cnccn2)c(O)c1 15.6%
Cc1[nH]n(-c2ccccc2)c(=O)c1N=Nc1ccccc1C(=O)N1CCCCC1 11.2%
O=[N+]([O-])c1ccc(N/N=C/c2ccccc2)cc1 1.75%
O=C(CSc1ccccc1)Nc1nnc(/C=C/c2ccccc2)s1 9.47%
CCC(C)N1C(=S)SC(C)(C)C1N(O)C(=O)NC1CCCCC1 (stereo not drawn) -0.12%
COC(=O)c1ccc(COc2ccc(/C=N/NC(=O)C(=O)Nc3ccc(OC)cc3)cc2OC)o1 -4.48%
C/C=C(\C)C(=O)N1CC2(CC(c3cccc(NC(=O)CCCCC)c3)=NO2)C[C@@H]1C(N)=O (stereo partly drawn) -15.7%
O=C(CSc1nnc(-c2ccco2)n1CC1CCCO1)c1ccccc1 (stereo not drawn) 5.57%
CSc1sc(C(=O)NNC(=O)c2ccc(Cl)cc2)c2c1C=CCC2 0.01%
COC(=O)Cc1nc2ccccc2[nH]1 9.2%
CSc1n[nH]c(=S)n1N -7.77%
CCc1ccc(NC(=O)N[C@H](C(=O)O)C(C)CC)cc1 (stereo partly drawn) 16.4%
COc1ccc(NC(=O)COc2ccc(C(=O)OCC(=O)N(C)C3CCS(=O)(=O)C3)cc2OC)cc1 (stereo not drawn) -10.9%
CC(=O)Nc1ccc(NC(=O)CSc2ncnc3c2cnn3Cc2ccccc2)cc1 9.1%
Cc1cc(OCCCCOc2ccc(C#N)cc2)ccc1[N+](=O)[O-] 5.03%
O=C(NCc1ccccn1)c1cc(Br)ccc1Cl 15.5%
COCCn1c(SCC(=O)Nc2cc(OC)ccc2OC)nc2c(c1=O)SC(C)C2 (stereo not drawn) 1.76%
COc1ccc(OC)c(N=Cc2c(O)[nH]c3ccccc23)c1 20.4%
CC(C)OP(=O)(OC(C)C)C(Nc1ccccc1)c1cccc([N+](=O)[O-])c1 (stereo not drawn) 6.5%
O=[N+]([O-])c1cccc(-c2nnc3c4ccccc4c4ccccc4n23)c1 20.8%
O=C(/C=C/c1ccc(Cl)c([N+](=O)[O-])c1)c1ccc(O)cc1 -1.19%
COc1ccc2nc(NC(=O)c3ccc(Br)s3)sc2c1 15.7%
O=C1N(c2ccccc2)C(=Nc2ccccc2)SC12CC2 1.01%
C=CCNC(=O)CSc1nc2scc(-c3ccco3)c2c(=O)n1CC=C 8.55%
O=C(NNC(=S)Nc1ccc(F)cc1)[C@H]1C[C@@H]1c1ccccc1 -82.4%
Cc1ccc(NC(=S)NC(=O)/C=C/c2ccc(Cl)cc2)cc1 3.6%
COc1ccc(NC(=O)Nc2ccc3nsnc3c2)cc1 20.7%
O=S(=O)([N-]c1nc2ccccc2nc1-[n+]1ccc(Cc2ccccc2)cc1)c1ccc(Br)s1 15.5%
Cc1ccc(C)c(SCc2nc3sc(C(=O)O)c(C)c3c(=O)[nH]2)c1 7.18%
CC(C)Oc1ccc(CCC(=O)NNC(=S)NCc2ccccc2)cc1 0.21%
CC(=O)c1c(C)[nH]c(=S)c(C#N)c1-c1ccc(F)cc1 -4.64%
O=C(O)COCC(=O)NCc1csc2ccc(Cl)cc12 11.9%
CC(=O)Nc1cccc(/C(C)=N/NC(=O)c2ccccc2Cl)c1 12.1%
S=c1[nH]nc(-c2ccco2)n1/N=C/c1ccccc1 32.5%
C=CC1C(OC2OC(CO)C(O)C(O)C2O)OC=C(C(=O)OC)C1CC1CC(=O)CC(CC(=O)CCc2ccc(O)cc2)O1 (stereo not drawn) 18.5%
NCC(=O)c1cccc2ccc[n+]([O-])c12 17.5%
COc1ccc(C(=O)O/N=C(\N)Cc2ccc(Cl)cc2Cl)cc1OC 6.09%
CCOC(=O)N1CCN(C(=O)c2ccc(S(=O)(=O)c3ccc(C)cc3)c(NC(C)=O)c2)CC1 2.03%
C=CCNC(=S)N1CCc2[nH]c3ccccc3c2C1 2.21%
CCn1cc(C(=O)N2CCN(Cc3ccc4c(c3)OCO4)CC2)c2cc(OC)c(OC)cc2c1=O 4.25%
O=C(CN1C(=O)/C(=C\c2ccccc2F)SC1=S)Nc1nc2ccccc2s1 11.5%
CC(C)CCN1NC2(CCC(C)CC2)NC1=S (stereo not drawn) 10.8%
COC(=O)CC1=NN(c2ccccc2)C(=O)C1 19.1%
CCc1ccc(NC(=O)Cn2nc(C)c([N+](=O)[O-])c2C)cc1 3.69%
CN(C)c1ccc(/C=C/C(=O)c2ccc(O)cc2)cc1[N+](=O)[O-] 20.5%
Cn1c2c(c(=O)n(C)c1=O)C(c1cccc(F)c1)C(C#N)=C(N)O2 (stereo not drawn) -5.47%
CC(C)Cc1nc(Cl)c(C#N)c2c1CCC2 1.09%
O=C(CNC(=O)COc1ccccc1)NCCc1ccccn1 23.7%
Cc1cc(C)c2c3c(sc2n1)C(c1ccccc1)C(C#N)=C(N)O3 (stereo not drawn) -16.3%
Cc1cc(C)c(C2C3=C(Nc4c2c(C)nn4-c2ccccn2)c2ccccc2C3=O)c(C)c1 (stereo not drawn) 12.5%
CS(=O)(=O)c1ccc(Cl)c(NC(=O)Nc2ccccc2)c1 2.41%
CCN(CC)CCN(C(=O)c1cccc([N+](=O)[O-])c1)c1nc2ccc(OC)cc2s1 19.8%
Cc1ccc(/C=N/NC(=S)Nc2cccc(S(=O)(=O)N(C)C)c2)o1 -90.2%
O=C(Nc1cccc2ncccc12)C(Cl)(Cl)Cl 11.1%
O=C(O)CC12CC3CC(C1)CC(n1ncc(NCc4ccc(F)cc4)c(Cl)c1=O)(C3)C2 16.2%
O=C(Cn1nnc(-c2ccccc2)n1)NCc1ccccc1 -34.6%
Nc1ccc(-c2sc(N)nc2-c2ccccc2)cc1 26.2%
COc1ccc(Cn2c(O)c(/C=C3/C=CC=N3)c(=O)[nH]c2=O)cc1 25%
O=C1/C(=C/c2ccc3c(c2)OCO3)CCC/C1=C\c1ccc2c(c1)OCO2 -7.31%
CCn1c(=O)c2cc(C(=O)Nc3cccc(C(C)=O)c3)sc2c2ccccc21 -88.5%
O=C(C[n+]1ccc2c(c1)nnn2-c1ccccc1)c1ccc(Cl)cc1 4.1%
O=C(Nc1ccc(-c2csc(Nc3cccc(C(F)(F)F)c3)n2)cc1)c1cccc(C(F)(F)F)c1 16.6%
COc1ccc(/C=N/n2nnnc2N)cc1OC -6.77%
Oc1ccc2ccccc2c1N=Nc1nccs1 -81.5%
CCOC(=O)c1sc2nc(CSc3ccccc3)[nH]c(=O)c2c1C -3.55%
Nn1c(SCc2ccccc2)nnc1C1CCCCC1 19.7%
CCc1nnc(NC(=O)Cc2cccs2)s1 32.4%
Cc1nn(Cc2ccc(Cl)cc2)c(Cl)c1/C=N/NC(=O)c1cccnc1 27.5%
CC(=O)NC1C(OCc2ccccc2)OC(COC(C)=O)C(OC(C)=O)C1OC(C)=O (stereo not drawn) 10.8%
Cc1cc(OCCCN2CCN(Cc3ccccc3)CC2)ccc1[N+](=O)[O-] 27.1%
Cc1cc(C(=O)Nc2ccccc2N2CCOCC2)c2ccccc2n1 -3.21%
Cc1cccc2c1-c1sc(C(=O)NCCCN3CCc4ccccc4C3)cc1CO2 11%
Oc1ccc(/C=N/N(Cc2ccccc2)c2ccccc2)cc1 27%
O=C(Nc1ccc(Cl)cc1)c1ccsn1 11.5%
CN(C(=O)Nc1ccc(Cl)cc1)n1cnc2ccccc2c1=O -0.02%
COc1cc(OC)c(-n2c(C)cc(C=O)c2C)cc1Cl 13.7%
Cc1ccnc(N2CCC(C(=O)NC3CCCCCC3)CC2)n1 -9.93%
COC(=O)c1nc(NC(=O)c2ccc(F)cc2)n[nH]1 -6.78%
CCN1CCN(C(c2cccnc2)c2cc(Cl)c3cccnc3c2O)CC1 (stereo not drawn) 34%

inhibition, 23% (inactive) and 61.3% (active):
CCN1C(=O)/C(=C2/Sc3ccccc3N2CCCS(=O)(=O)O)SC1=S

inhibition, active:
COc1ccc(-c2csc(Nc3ccc(O)cc3)n2)cc1 69.4%
CCN(CC)N=Nc1cccc(NC(C)=O)c1 52.4%
O=C1Oc2ccccc2C(=O)/C1=C/c1ccccc1O 81.4%
O=c1cc(CN2CCN(S(=O)(=O)/C=C/c3ccccc3)CC2)c2ccc(O)cc2o1 57.9%
N=C1/C(=C/c2cccn2-c2cccc([N+](=O)[O-])c2)C(=O)N=C2SC=CN12 64.6%
COc1ccc(NC(=O)/C(C#N)=C\c2cc(OC)c(OCc3ccc(C(=O)O)cc3)cc2Br)cc1 61.8%
C/C(=N\Nc1cccc(C(=O)O)c1)c1ccc2c(c1)Nc1ccccc1S2 78.5%
COc1cc2c3c(c1)/C(=C1/SC(=S)NC1=O)C(=O)N3C(C)(C)C=C2C 64%
CCN1CCN(c2nc(Nc3cccc(F)c3)nc(N)c2[N+](=O)[O-])CC1 56.7%
O=C(COc1ccc([N+](=O)[O-])cc1)Nc1ccc(N2CCCC2)cc1 52.2%
CCC1=C/C(=C\c2ccc3c(c2)OCO3)C(=O)S1 55.4%
COc1cc(OC)c(-n2cc(-c3ccc(Cl)cc3)[nH]c2=O)cc1Cl 55.4%
CC(C)c1ccc(Nc2nnc(SCC(=O)c3nnc(-c4ccccc4)o3)s2)cc1 104%
O=[N+]([O-])c1cc(Br)c(O)c(/C=N/Nc2nc3ccccc3s2)c1 79.4%
Cc1ccnc(-n2sc3ccccc3c2=O)n1 69%
Cc1cc(-c2n[nH]c(=S)n2/N=C/C(Br)=C/c2ccccc2)n[nH]1 59.6%
S=c1[nH]nc(-c2cc(-c3ccccc3)n[nH]2)n1/N=C/c1c2ccccc2cc2ccccc12 79.6%
C=C(C)C(=O)Nc1cccc(C2=NOC3(C2)C[C@H](C(N)=O)N(C(=O)C(c2ccccc2)c2ccccc2)C3)c1 (stereo partly drawn) 79.5%
C=CCn1c(CSc2nc3ccccc3s2)nnc1SCC(=O)NCc1ccco1 51.2%
Cc1cc(C(=O)NNC(=O)c2cccc(S(=O)(=O)N3CCOCC3)c2)c2ccccc2n1 63.2%
Cc1ccc(/C=C/C(=O)Nc2ccc([N+](=O)[O-])c(NC(=O)/C=C/c3ccc(C)o3)c2)o1 88.8%
N#Cc1ccccc1CN1C(=O)S/C(=C/c2cccn2-c2cccc(C(=O)O)c2)C1=O 66.4%
Cc1ccc(-c2ccc(/C=C(\C#N)C(N)=S)o2)c([N+](=O)[O-])c1 58.2%
